Screening data from PubChem BioAssay.
Spn MK inh: S. pneumoniae mevalonate kinase inhibition. purified MK, PK/LDH-coupled NADH absorbance 340 nm. inhibition, % at 10 µM. actives 0.48% (n = 65,000);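 active means ranked among the strongest by inhibition in the single 10 µM screen, a fixed top-ranked set picked for dose follow-up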
DPM-DC inhibit: S. pneumoniae DPM-DC inhibition | AID 556 | purified DPM-DC, PK/LDH coupled NADH fluorescence | calls only at 10 µM | actives 0.49% (n = 65,000);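 active means the 320 compounds with the highest percent inhibition in the single-dose primary screen, excluding strongly autofluorescent ones, cut at about 32% in these data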;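 further: kinetic rate of NADH fluorescence loss reporting ADP formed by the decarboxylase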
PMK inhibit: inhibitors of Streptococcus pneumoniae phosphomevalonate kinase; AID 539; inhibition, % at 10 µM; actives 0.49% (n = 65,000); purified PMK, PK/LDH-coupled NADH absorbance 340 nm;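 active means top-ranked compounds by inhibition in the single 10 µM screen, taking a fixed number of the strongest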;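 further: 0% = full reaction with DMSO carrier and 100% = background rate without enzyme reaction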
Abs 340nm: absorbance at 340 nm | compound absorbance at 340 nm, fold over control | fold change at 10 µM | 65,000 tested, under 10 active | AID 708;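 active means at 10 µM dose, initial 340 nm absorbance at least 2 fold that of control wells; inactive means change under 2 fold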;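 further: initial absorbance extrapolated from kinetic A340 decline of NADH oxidation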
NADH enzymes: inhibition of NAD/NADH coupling enzymes, library profiling; coupled PK/LDH NADH assays, four targets; IC50, µM (titrated, usually from 10 µM), without a hit: top-dose inhibition; actives 0.02% (n = 65,000); AID 774;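 active means single-dose screening hits from any of four coupled enzyme assays that gave an IC50 when retested across doses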;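 further: the DPM-DC format reads NADH fluorescence rather than 340 nm absorbance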
Fluor 339 460: intrinsic fluorescence of library compounds, ex339/em460 – biochemical, MLSMR library, data from DPM-DC assay, artefact control, profiling panel; compound autofluorescence, ex339/em460 nm, NADH buffer; hits give high values; 1 = no-compound wells, NADH background; fluorescence fold increase at 10 µM; actives 5.5% (n = 65,000); AID 709;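 active means at 10 µM, mean starting fluorescence two-fold or more over control wells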;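 further: signal is the first read of a kinetic run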
* hit, by the source's call; i = inactive; x = no result shown; + = active, no number. Hits are enriched below; roughly 6.3% of the tested compounds scored in any of these assays.

SMILES	Spn MK inh	DPM-DC inhibit	PMK inhibit	Abs 340nm	NADH enzymes	Fluor 339 460
O=c1c2cc(N3CCOCC3)ccc2[nH]c(=S)n1CCCN1CCCCCC1	11.0	i	10.0	1.06	10.0%	2.91*
Cc1ccc(Cn2ccc(NC(=O)c3cc(-c4cccs4)on3)n2)cc1	2.0	i	13.0	0.96	4.0%	1.05
CCOC(=O)c1c(C)nc2ncccn12	8.0	x	4.0	1.03	6.0%	2.11*
O=C(Nc1sc2c(c1C(=O)NCc1ccco1)CCCC2)c1ccc2c(c1)OCO2	15.0	x	6.0	1.02	6.0%	2.9*
CC(C)N(CCCNC(=O)C1CCN(S(=O)(=O)N2CCOCC2)CC1)Cc1ccccc1	0.0	i	13.0	1	4.0%	1.11
O=c1cc(C(F)F)oc2c1ccc1ccccc12	7.0	x	0.0	1	1.0%	2.46*
Cc1ccc2c(c1)-c1cc(C)nn1C(c1ccc3c(c1)OCO3)N2 (configuration not stated)	0.0	i	7.0	0.97	5.0%	1.96
OC1CN=C2CCCc3c2n(c2ccc(Cl)cc32)C1 (configuration not stated)	12.0	x	6.0	1.38	9.0%	3.83*
CC(Sc1ncc(C#N)c(N)n1)C(=O)Nc1ccccc1 (configuration not stated)	0.0	i	26.0*	1.01	9.0%	1.05
CC1Cc2nc(SCC(=O)Nc3ccc4c(c3)OCO4)n(-c3ccc(F)cc3)c(=O)c2S1 (configuration not stated)	4.0	i	3.0	1.01	2.0%	1.02
Cc1ccc2nc(-c3ccccn3)oc2c1	11.0	i	17.0	1	16.0%	3.01*
Cc1cc(C)n(CCCNCC(O)c2ccccc2)n1 (configuration not stated)	53.0*	i	0.0	1.05	18.0%	1.11
CCOc1cc2[nH]c(=O)n(CC3CCC(C(=O)NCCC(C)C)CC3)c(=O)c2cc1OCC (configuration not stated)	3.0	i	1.0	1.05	1.0%	1.43
Cc1oc(C(=O)O)cc1COc1ccc2c3c(c(=O)oc2c1C)CCCC3	9.0	x	12.0	1.05	11.0%	2.19*
COC(=O)c1ccc(C(=O)OC)c(NS(=O)(=O)c2ccc(NC(C)=O)cc2)c1	0.0	x	6.0	1.08	3.0%	2.2*
Cc1cccc(C)c1NS(=O)(=O)c1c(C)[nH]c(=O)[nH]c1=O	0.0	i	6.0	1.01	2.0%	1.16
CCC(C)Nc1nc(OC)nc(N(C)C#N)n1 (configuration not stated)	2.0	i	1.0	1.03	1.0%	1.04
CCOC(=O)N1CCC(NC(=O)c2cc3c(-c4ccc(Cl)cc4)nn(C)c3s2)CC1	6.0	x	10.0	1.14	8.0%	2.14*
CCN(CC)C(=O)C1CCCN(C/C(C)=C/c2ccccc2)C1 (configuration not stated)	36.0	i	26.0*	1.06	21.0%	1.08
CC1=CC(c2ccccc2)n2nc(N3C(=O)C4CC=CCC4C3=O)nc2N1 (configuration not stated)	2.0	x	12.0	1.01	7.0%	2.33*
CSc1nncn1/N=C/c1cc(Cl)ccc1F	6.0	i	14.0	0.99	7.0%	1.06
Cc1cc(C)n(CCCNC(=O)c2ccc(S(=O)(=O)NCc3ccco3)cc2)n1	6.0	i	12.0	0.96	3.0%	1
CCCCN(C)C(=O)CCC(=O)Nc1ccc2nc(N3CCOCC3)cc(C)c2c1	7.0	x	12.0	1.05	10.0%	4.75*
Cc1nc(-c2ccc(NS(C)(=O)=O)cc2)cs1	5.0	i	0.0	1.03	2.0%	1.12
CCc1ccc(NC(=O)N(CCCN2CCOCC2)C(C)c2cc3cccc(OC)c3o2)cc1 (configuration not stated)	0.0	i	9.0	1	3.0%	1.11
O=C(NCCCN1CCN(c2cccc(Cl)c2)CC1)C1CCC(=O)N1Cc1ccccc1Cl (configuration not stated)	9.0	i	8.0	0.96	6.0%	0.94
O=C(Cc1cc(=O)[nH]c(=O)[nH]1)N1CCC(Cc2ccccc2)CC1	6.0	i	10.0	1.03	6.0%	1.02
COc1ccc2[nH]c(=O)c(CN(C(=O)c3ccccn3)C3CCCCC3)cc2c1	5.0	i	10.0	1.03	13.0%	2.85*
O=C(CN1CCCCC1)Nc1cccc(-n2cnnn2)c1	8.0	i	1.0	1	3.0%	1.1
